Assay results from PubChem BioAssay (Tox21).
Results filed as inconclusive are left out. The source made the active and inactive calls. Unless noted, calls follow the shape of the dose curve; as a rule, active = well fitted curve in the direction sought with a large enough effect in the repeat runs; inconclusive = weak or mixed curves; inactive = no such curve, though single readings can be large; an effect the other way counts as inactive or inconclusive.

How the values were obtained:
[1] = qHTS assay to identify small molecule antagonists of the thyroid receptor (TR) signaling pathway - cell viability counter screen (AID 743064); also: nearly all actives have a fitted effect of over 50% in size
How it was run: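 Plate GH3.TRE-Luc cells; incubate 4 h at 37 °C; add compound, then T3 to 1 nM final; incubate 23.5 h; add CellTiter-Fluor; incubate 30 min at 37 °C, 5% CO2; read fluorescence.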

[2] = qHTS assay to identify small molecule antagonists of the thyroid receptor (TR) signaling pathway (AID 743065); also: series mostly up to about 70 µM; nearly all actives have a fitted effect of over 55% in size
How it was run: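 GH3.TRE-Luc rat pituitary cells (two TREs driving luciferase) were dosed with compound, then stimulated with 1 nM T3 (final) for 23.5 h at 37 C. ONE-Glo luminescence was the read-out, with CellTiter-Fluor fluorescence as the cytotoxicity counter-screen.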

[3] = system: thyroid hormone receptor (rat, GH3 cells); assay: qHTS assay to identify small molecule agonists of the thyroid receptor (TR) signaling pathway (AID 743066; calls by dose curve)
[4] = target: Estrogen receptor (Homo sapiens) (UniProt P03372); assay: qHTS assay to identify small molecule antagonists of the estrogen receptor alpha (ER-alpha) signaling pathway (AID 743069; active = well fitted curve in the direction sought with a large enough effect in the signal ratio in the repeat runs, not every such curve was filed as active; the % refers to the signal ratio)
Chain of Estrogen receptor (Homo sapiens) (P03372 whole entry, looked up): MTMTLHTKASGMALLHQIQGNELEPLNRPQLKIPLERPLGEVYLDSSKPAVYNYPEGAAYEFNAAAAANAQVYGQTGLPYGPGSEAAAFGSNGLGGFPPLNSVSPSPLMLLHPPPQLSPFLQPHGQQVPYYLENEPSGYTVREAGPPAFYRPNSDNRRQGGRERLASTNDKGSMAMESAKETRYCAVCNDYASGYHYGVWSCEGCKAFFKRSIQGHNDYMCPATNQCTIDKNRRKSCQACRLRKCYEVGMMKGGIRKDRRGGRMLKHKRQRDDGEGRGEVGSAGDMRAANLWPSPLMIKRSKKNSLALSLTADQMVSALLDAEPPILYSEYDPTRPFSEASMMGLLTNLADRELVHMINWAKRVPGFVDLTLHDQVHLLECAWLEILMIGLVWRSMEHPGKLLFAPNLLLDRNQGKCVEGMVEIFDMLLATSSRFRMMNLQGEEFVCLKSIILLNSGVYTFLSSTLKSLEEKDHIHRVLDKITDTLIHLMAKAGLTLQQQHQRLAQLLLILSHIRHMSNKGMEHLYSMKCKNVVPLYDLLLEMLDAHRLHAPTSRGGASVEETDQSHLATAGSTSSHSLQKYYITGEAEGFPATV
How it was run: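 Beta-lactamase FRET fluorescence is read after 2 hr at room temperature with LiveBLAzer B/G substrate. Before that, ER-alpha-bla HEK293 cells sit 4 hr after plating, then receive compound plus 17beta-estradiol and incubate 18 hr at 37C.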

[5] = qHTS assay to identify small molecule antagonists of the estrogen receptor alpha (ER-alpha) signaling pathway - cell viability counter screen (AID 743074; calls by dose curve;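 also: HEK293 cells carrying ER-alpha-UAS-bla reporter stimulated with 17beta-estradiol; nearly all actives have a fitted effect of over 45% in size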)
[6] = target: Estrogen receptor (Homo sapiens) (UniProt P03372); assay: qHTS assay to identify small molecule agonists of the estrogen receptor alpha (ER-alpha) signaling pathway (AID 743075; calls by dose curve;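 also: HEK293 GripTite cells with ER-alpha and UAS-driven beta-lactamase reporter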)
[7] = target: Estrogen receptor (Homo sapiens) (UniProt P03372); assay: qHTS assay to identify small molecule agonists of the estrogen receptor alpha (ER-alpha) signaling pathway using the BG1 cell line (AID 743079); also: nearly all actives have a fitted effect of over 20% in size
[8] = qHTS assay to identify small molecule antagonists of the estrogen receptor alpha (ER-alpha) signaling pathway using the BG1 cell line (AID 743080; calls by dose curve;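 also: BG1 cells stimulated with 17beta-estradiol alongside compound; series mostly up to about 70 µM; nearly all actives have a fitted effect of over 25% in size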)
How it was run: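 Seeding, 24 h rest, compound transfer from DMSO, 17beta-estradiol addition, 21.5 h incubation, CellTiter-Fluor (30 min, 37 C), then ONE-Glo (30 min, room temperature): this sequence was run on BG1-Luc-4E2 reporter cells.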

[9] = qHTS assay to identify small molecule antagonists of the estrogen receptor alpha (ER-alpha) signaling pathway using the BG1 cell line - cell viability counter screen (AID 743081);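 also: compound given together with 17beta-estradiol as the ER stimulus; series mostly up to about 70 µM; nearly all actives have a fitted effect of over 45% in size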
[10] = target: Aromatase (Homo sapiens) (UniProt P11511); assay: qHTS assay to identify aromatase inhibitors (AID 743083); also: series mostly up to about 70 µM; nearly all actives have a fitted effect of over 55% in size
Chain of Aromatase (Homo sapiens) (P11511 whole entry, looked up): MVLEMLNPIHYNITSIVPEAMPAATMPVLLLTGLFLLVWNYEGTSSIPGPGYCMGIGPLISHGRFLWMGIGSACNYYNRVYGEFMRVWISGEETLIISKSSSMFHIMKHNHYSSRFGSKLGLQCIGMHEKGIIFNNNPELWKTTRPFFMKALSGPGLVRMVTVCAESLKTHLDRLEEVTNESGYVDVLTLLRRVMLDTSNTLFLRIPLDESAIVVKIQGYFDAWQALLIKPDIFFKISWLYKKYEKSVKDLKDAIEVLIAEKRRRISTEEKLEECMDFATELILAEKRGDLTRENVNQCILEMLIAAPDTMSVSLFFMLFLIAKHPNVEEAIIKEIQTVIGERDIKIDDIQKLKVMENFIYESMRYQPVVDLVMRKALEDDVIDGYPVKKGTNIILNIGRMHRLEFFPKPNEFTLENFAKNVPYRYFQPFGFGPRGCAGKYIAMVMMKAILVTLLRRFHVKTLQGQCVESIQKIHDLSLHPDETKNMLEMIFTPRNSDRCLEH

[11] = qHTS assay to identify aromatase inhibitors - cell viability counter screen (AID 743084);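 also: cells stimulated with testosterone during compound exposure; nearly all actives have a fitted effect of over 55% in size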
[12] = target: Aryl hydrocarbon receptor (Homo sapiens) (UniProt P35869); assay: qHTS assay to identify small molecule that activate the aryl hydrocarbon receptor (AhR) signaling pathway (AID 743085);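 also: HG2L7.5c1 human HepG2 liver cells with stably integrated DRE-driven firefly reporter; series mostly up to about 70 µM; nearly all actives have a fitted effect of over 15% in size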
Chain of Aryl hydrocarbon receptor (Homo sapiens) (P35869 whole entry, looked up): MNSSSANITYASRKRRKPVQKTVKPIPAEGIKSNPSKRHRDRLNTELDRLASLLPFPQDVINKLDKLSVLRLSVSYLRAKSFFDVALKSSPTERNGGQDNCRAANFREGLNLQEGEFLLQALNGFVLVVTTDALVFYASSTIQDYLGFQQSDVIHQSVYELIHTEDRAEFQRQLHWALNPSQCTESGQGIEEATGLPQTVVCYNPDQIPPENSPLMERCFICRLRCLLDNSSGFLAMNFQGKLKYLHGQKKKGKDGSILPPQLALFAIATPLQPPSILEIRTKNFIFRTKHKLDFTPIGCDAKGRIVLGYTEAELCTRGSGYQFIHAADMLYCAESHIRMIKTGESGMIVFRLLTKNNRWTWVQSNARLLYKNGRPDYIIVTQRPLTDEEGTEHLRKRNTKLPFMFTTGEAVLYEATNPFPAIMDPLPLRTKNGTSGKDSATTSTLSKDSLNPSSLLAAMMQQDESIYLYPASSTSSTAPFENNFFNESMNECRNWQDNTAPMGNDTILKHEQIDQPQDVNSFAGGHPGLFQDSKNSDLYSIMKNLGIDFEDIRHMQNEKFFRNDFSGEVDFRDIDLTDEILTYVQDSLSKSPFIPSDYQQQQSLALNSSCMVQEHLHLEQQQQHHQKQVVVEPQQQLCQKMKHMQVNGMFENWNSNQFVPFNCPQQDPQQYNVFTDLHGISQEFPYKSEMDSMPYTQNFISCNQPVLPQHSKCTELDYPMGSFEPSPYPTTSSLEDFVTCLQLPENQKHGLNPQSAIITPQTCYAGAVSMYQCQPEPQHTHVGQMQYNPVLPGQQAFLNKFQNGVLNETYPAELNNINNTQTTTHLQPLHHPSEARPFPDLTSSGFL
How it was run: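 Steps: seed HepG2-AhR-luc cells; allow 5 h at 37C; pin-transfer test compound or vehicle; incubate 24 h at 37C; add viability dye (30 min, 37C) and read fluorescence; add luciferase substrate (30 min, RT) and read luminescence.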

[13] = qHTS assay to identify small molecule that activate the aryl hydrocarbon receptor (AhR) signaling pathway - cell viability counter screen (AID 743086);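 also: HepG2 liver cells carrying the AhR DRE luciferase reporter; series mostly up to about 70 µM; nearly all actives have a fitted effect of over 45% in size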
How it was run: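 HepG2-AhR-luc (HG2L7.5c1) cells, 4000/well, treated 24 h at 37 C with compound; viability measured as CellTiter-Fluor fluorescence after 30 min in the same wells as the luciferase read.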

[14] = target: Peroxisome proliferator-activated receptor gamma (Homo sapiens) (UniProt P37231); assay: qHTS assay to identify small molecule agonists of the peroxisome proliferator-activated receptor gamma (PPARg) signaling pathway (AID 743094; active = well fitted activation curve with a large enough effect in the signal ratio in the repeat runs, not every such curve was filed as active; the % refers to the signal ratio)
Chain of Peroxisome proliferator-activated receptor gamma (Homo sapiens) (P37231 whole entry, looked up): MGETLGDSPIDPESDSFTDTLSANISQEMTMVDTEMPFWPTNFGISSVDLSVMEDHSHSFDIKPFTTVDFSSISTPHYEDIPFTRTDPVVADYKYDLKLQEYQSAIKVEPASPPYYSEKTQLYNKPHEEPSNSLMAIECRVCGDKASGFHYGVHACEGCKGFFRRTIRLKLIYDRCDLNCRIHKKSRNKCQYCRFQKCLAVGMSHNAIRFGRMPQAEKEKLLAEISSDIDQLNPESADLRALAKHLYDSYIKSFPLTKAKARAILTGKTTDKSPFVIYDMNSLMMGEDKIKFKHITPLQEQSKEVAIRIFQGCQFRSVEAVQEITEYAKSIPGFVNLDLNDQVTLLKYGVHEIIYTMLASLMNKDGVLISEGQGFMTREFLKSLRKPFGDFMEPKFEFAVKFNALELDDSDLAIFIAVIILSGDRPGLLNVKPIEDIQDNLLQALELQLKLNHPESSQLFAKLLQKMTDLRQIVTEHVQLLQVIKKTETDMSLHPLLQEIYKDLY
How it was run: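 HEK293H PPARg-bla cells, 5 h settle at 37C/5% CO2; compound (DMSO) 17 h, 37C; B/G FRET substrate 1 h RT; fluorescence intensity read-out. qHTS format.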

[15] = target: Peroxisome proliferator-activated receptor gamma (Homo sapiens) (UniProt P37231); assay: qHTS assay to identify small molecule antagonists of the peroxisome proliferator-activated receptor gamma (PPARg) signaling pathway (AID 743191; calls by dose curve; also: series mostly up to about 63 µM; nearly all actives have a fitted effect of over 30% in size)
How it was run: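 GeneBLAzer PPARg UAS-bla HEK293H cells, 5 h post-plating, exposed to compounds 17 h at 37C. LiveBLAzer B/G FRET substrate added for 1 h at room temperature; beta-lactamase reporter read by fluorescence intensity.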

[16] = qHTS assay to identify small molecule antagonists of the peroxisome proliferator-activated receptor gamma (PPARg) signaling pathway - cell viability counter screen (AID 743194); also: nearly all actives have a fitted effect of over 55% in size
How it was run: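 Cytotoxicity counter screen in PPARg-bla HEK293H cells, same wells as reporter assay. Compounds plus 50 nM rosiglitazone (final) for 17 h at 37 C, then viability read by CellTiter-Glo luminescence.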

[17] = qHTS assay for small molecule agonists of the antioxidant response element (ARE) signaling pathway - cell viability counter screen (AID 743203; calls by dose curve; also: nearly all actives have a fitted effect of over 55% in size)
How it was run: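 Luminescence read-out (CellTiter-Glo, 30 min at room temperature) measured cell viability in the same wells as the ARE beta-lactamase reporter. HepG2 ARE-bla cells were treated with compounds for 16 hrs at 37C/5% CO2.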

[18] = qHTS assay for small molecule activators of the heat shock response signaling pathway - cell viability counter screen (AID 743209); also: nearly all actives have a fitted effect of over 50% in size
How it was run: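 HSE-bla HeLa; 1500 cells/well; overnight 37 C, 5% CO2; compound 5 h 37 C; LiveBLAzer B/G substrate 2.5 h RT; CellTiter-Glo 30 min RT; luminescence.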

[19] = qHTS assay for small molecule activators of the heat shock response signaling pathway (AID 743210; active = well fitted activation curve with a large enough effect in the signal ratio in the repeat runs, with a control signal flat, not every such curve was filed as active; the % refers to the signal ratio;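 also: HeLa cells with beta-lactamase reporter driven by heat shock elements; series mostly up to about 63 µM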)
How it was run: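 Beta-lactamase reporter read-out: FRET substrate fluorescence after 2.5 h at RT, following 5 h compound treatment at 37 C of HeLa cells carrying HSE-driven bla reporter; quantitative HTS format.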

[20] = qHTS assay for small molecule agonists of the antioxidant response element (ARE) signaling pathway (AID 743202; active = well fitted activation curve with a large enough effect in the signal ratio in the repeat runs, not every such curve was filed as active; the % refers to the signal ratio)
How it was run: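 HepG2 ARE-bla reporter line, 2,000 cells/well; 5 h preincubation 37 C/5% CO2; compound (DMSO) 16 h 37 C; B/G FRET substrate 2 h RT; fluorescence intensity.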

Measured: Potency

O=C=NCC1CCCC(CN=C=O)C1 (stereo not drawn)
inactive: [1] | [2] | [3] | [4] | [5] | [6] | [7] | [8] | [9] | [10] | [11] | [12] | [13] | [14] | [15] | [16] | [17] | [18] | [19]

O=C(Cn1ccnc1[N+](=O)[O-])NCc1ccccc1
inactive: [1] | [2] | [3] | [4] | [5] | [6] | [7] | [8] | [9] | [10] | [11] | [12] | [13] | [14] | [15] | [16] | [20] | [17] | [18] | [19]

N#CCC(=O)NN
inactive: [1] | [2] | [3] | [4] | [5] | [6] | [7] | [8] | [9] | [10] | [11] | [12] | [13] | [14] | [15] | [16] | [17] | [18]

CC(S)C(C)S (stereo not drawn)
inactive: [1] | [2] | [3] | [4] | [5] | [6] | [7] | [8] | [9] | [10] | [11] | [12] | [13] | [14] | [15] | [16] | [20] | [17] | [18] | [19]

CCO
inactive: [1] | [2] | [3] | [4] | [5] | [6] | [7] | [8] | [9] | [10] | [11] | [12] | [13] | [14] | [15] | [20] | [17] | [18] | [19]

Cc1cc(C)c(C(=O)O)c(C)c1
inactive: [1] | [2] | [3] | [4] | [5] | [6] | [7] | [8] | [9] | [10] | [11] | [12] | [13] | [14] | [15] | [16] | [20] | [17] | [18]

Nc1nnnn1-c1ccccc1
inactive: [1] | [2] | [3] | [4] | [5] | [6] | [7] | [8] | [9] | [10] | [11] | [12] | [13] | [14] | [16] | [20] | [17] | [18] | [19]

C[Si]1(C)O[Si](C)(C)O[Si](C)(C)O[Si](C)(C)O[Si](C)(C)O1
inactive: [1] | [2] | [3] | [4] | [5] | [6] | [7] | [8] | [9] | [10] | [11] | [12] | [13] | [14] | [16] | [20] | [17] | [18] | [19]
